Bioassay records from PubChem.
FadD28 FP inh: inhibitors of FadD28 bisubstrate probe binding, primary screen, biochemical, fluorescence polarization, single point | inhibition, % at 12.5 µM | Mycobacterium tuberculosis FadD28 fatty-acid-AMP ligase | actives 0.22% (n = 360,000); in the data active = inhibition above about 8.5%, passing the limit was not always enough; inconclusive = no clear call, values can overlap the other calls
Rv3671c protease: Rv3671c serine protease inhibitors, primary screen, biochemical, fluorescence polarization, M. tuberculosis H37Rv; P9WHR9; inhibition, % at 5.96 µM; actives 0.048% (n = 320,000); AID 2606, 2010; in the data active = inhibition above about 38%;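 note: extracellular domain of Rv3671c used as enzyme; 0% = enzyme with DMSO and 100% = no enzyme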
BioA inh-1: M. tuberculosis BioA enzyme inhibitors, primary screen, biochemical, plate reader, single point, HTS. inhibition, % at 9.99 µM. actives 0.096% (n = 360,000). purified M. tuberculosis BioA enzyme; in the data active = inhibition above about 40%; inconclusive = no clear call, values can overlap the other calls
RecA splice inh: Mtb RecA intein splicing inhibitors, primary screen, biochemical, fluorescence, HTS. inhibition, % (test concentration not listed). cell-free RecA intein splicing. Protein RecA (Mycobacterium tuberculosis (strain ATCC 25618 / H37Rv)), P9WHJ3. AID 2221, 2009. actives 0.75% (n = 290,000); in the data active = inhibition above about 30%; inconclusive = no clear call, values can overlap the other calls;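 note: 0% = vehicle wells and 100% = reference inhibitor control wells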
Mtb UGM inh: M. tuberculosis UGM enzyme inhibitors, primary screen, biochemical, fluorescence polarization, single point; UDP-galactopyranose mutase (Mycobacterium tuberculosis (strain ATCC 25618 / H37Rv)), …; purified UGM, fluorescence polarization probe displacement; inhibition, % at 10 µM; actives 0.06% (n = 320,000); AID 504406, 2011; in the data active = inhibition above about 10%, passing the limit was not always enough; inconclusive = no clear call, values can overlap the other calls
Target sequence (P9WIQ1 whole entry, looked up): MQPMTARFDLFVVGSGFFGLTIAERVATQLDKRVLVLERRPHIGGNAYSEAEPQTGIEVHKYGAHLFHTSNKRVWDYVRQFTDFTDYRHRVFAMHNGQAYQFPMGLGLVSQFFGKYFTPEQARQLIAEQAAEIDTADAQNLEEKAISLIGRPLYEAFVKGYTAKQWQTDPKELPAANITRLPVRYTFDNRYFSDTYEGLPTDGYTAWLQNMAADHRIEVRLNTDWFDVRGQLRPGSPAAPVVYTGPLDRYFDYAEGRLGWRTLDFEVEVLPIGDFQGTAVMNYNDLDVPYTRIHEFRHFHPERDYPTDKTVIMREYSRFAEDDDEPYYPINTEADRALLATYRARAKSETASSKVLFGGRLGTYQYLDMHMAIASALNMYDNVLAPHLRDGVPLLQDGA
Y pestis TopoI: Yersinia pestis topoisomerase I inhibitors, primary screen, biochemical, cleavage product accumulation, plate reader, single point | actives 0.064% (n = 360,000) | AID 504884, 2011 | DNA topoisomerase I (Yersinia pestis CO92) | Y. pestis Topo-I cleavage product accumulation | activity, % at 10 µM; in the data active = activity above about 50%, passing the limit was not always enough; inconclusive = no clear call, values can overlap the other calls
BioA inh-2: Mtb BioA enzyme inhibitors, dose response, biochemical, plate reader, cherry-pick samples, set 03; shares compounds with BioA inh-1; purified BioA enzyme; max activity, %; 310 tested, under 10 active;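 note: top concentration of the dilution series was 10 µM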
HepG2 cytotox: cytotoxicity in HepG2 cells, dose response, cytotoxicity control, cell-based, plate reader, cherry-pick, two tests. shares compounds with BioA inh-1. max activity, %. 310 tested, under 10 active. AID 651898, 2012
3T3 cytotox 5: cytotoxicity in NIH3T3 fibroblasts, dose response, cytotoxicity control, cell-based, plate reader, cherry-pick, two tests; shares compounds with BioA inh-1; activity change, negative = cytotoxicity, % at 26 µM; 310 tested, under 10 active
* = called active by the depositor; i = inactive; ? = inconclusive; nt = no result given; [ ] = another dose, or the depositor's remark. Sampled rows, rich in hits. Any-hit rate of the full collection: about 0.82%. Unless noted, the rule behind the calls is not given here.

SMILES	FadD28 FP inh	Rv3671c protease	BioA inh-1	RecA splice inh	Mtb UGM inh	Y pestis TopoI	BioA inh-2	HepG2 cytotox	3T3 cytotox 5
COc1cc(NC(=O)c2cccnc2)c(OC)cc1NC(=O)c1ccc(Br)cc1	-3	11	5	2	-1	5	nt	nt	nt
O=[N+]([O-])c1ccc(Nc2ccccc2O)c2nonc12	-3	nt	4	2	3	-8	nt	nt	nt
O=C(NCc1ccco1)c1ccc(-c2ccc3nccn3c2)cc1	-1	nt	48*	nt	nt	6	4	28	11
O=C(C1CCCN(S(=O)(=O)c2cccnc2)C1)N1CCn2c1nc1ccccc12 (centres undefined)	-2	4	46*	2	-3	4	-5	11	2
COc1ccc(C(=O)Nc2cccnc2)cc1OC	0	5	57*	nt	-2	1	-5	24	-2
N#C[C@H]1[C@@H](c2ccccc2)[C@@H](CO)N1C(=O)Nc1cccc(F)c1	nt	nt	77*	nt	nt	nt	17	i	8
CCC(=O)N1CC[C@@H]2[C@H]1c1cc(-c3cccc(F)c3)ccc1N(C)[C@@H]2CO	nt	nt	90*	nt	nt	nt	-4	i	-7[23.5 µM]
CCCC#Cc1ccc([C@H]2[C@H](CO)N3CCCCN(C(=O)NC4CCCC4)C[C@@H]23)cc1	nt	nt	-2	nt	nt	nt	nt	nt	nt
O=C(C[C@H]1C[C@@H]2c3cc(NC(=O)C4CCC4)ccc3O[C@@H]2[C@@H](CO)O1)NCc1ccccc1	nt	nt	2	nt	nt	nt	nt	nt	nt
CCNC(=O)[C@H]1[C@H](CO)[C@H]2Cn3c(ccc(-c4ccccc4)c3=O)[C@H]2N1C(=O)Cc1cccnc1	nt	nt	40*	nt	nt	nt	-2	i	10
CCOC(=O)c1c(-c2cccs2)csc1NC(=O)CC(C)C	-4	-2	-1	15	-2	20	nt	nt	nt
O=C(NCc1ccc2c(c1)OCO2)c1ccccc1Cl	-4	5	-3	-2	-1	4	nt	nt	nt
C[C@@H]1CN([C@H](C)CO)C(=O)c2cccc(NC(=O)C3CCOCC3)c2O[C@H]1CN(C)Cc1ccc(-c2ccccc2)cc1	nt	nt	-1	nt	nt	nt	nt	nt	nt
Cc1ccccc1SCc1noc(C(=O)NCC2CCCO2)c1C(=O)O (centres undefined)	-3	5	0	-2	3	-7	nt	nt	nt
CC(=O)c1ccc(C(=O)N2CCCC(Nc3ccc(C(C)C)cc3)C2)s1 (centres undefined)	-1	5	67*	0	5	5	-7	-17	7
O=C(Nc1ccc2nccnc2c1)c1cnccn1	-3	0	48*	-1	0	3	-9	12	-2
COc1cc2c(cc1NC(=O)c1cccnc1)CCCC2	0	5	56*	7	1	-8	-7	-12	-8
Cc1nc2nc(SCC(=O)NCCCN3CCOCC3)nn2c(C)c1Cc1ccccc1	0	18	47*	2	1	4	-5	7	9
O=C(Cn1nnc(-c2ccccc2)n1)NNC(=O)c1ccccc1	0	0	nt	-2	-1	2	nt	nt	nt
O=C(c1ccccc1F)N1CC[C@@H]2[C@H]1c1cc(Br)ccc1N[C@@H]2CO	nt	nt	49*	nt	nt	nt	4	i	6
CCCC(=O)Nc1cccc(NC(=O)c2ccc(C)c([N+](=O)[O-])c2)c1	-3	4	44*	4	-1	-10	-6	-15	-2
O=C(Cc1ccccc1)N1CC[C@@H]2[C@H]1c1cc(Br)ccc1N[C@@H]2CO	nt	nt	86*	nt	nt	nt	7	i	-8
O=C(O)c1ccccc1NS(=O)(=O)c1ccc(NN=Cc2ccc(F)cc2)c([N+](=O)[O-])c1	0	1	nt	nt	-1	-9	nt	nt	nt
COc1ccc(NC(=O)c2ccc(S(=O)(=O)N(C)C)cc2)cc1OC	-3	0	43*	-2	0	-3	-8	-5	-5
C[C@@H]1CN([C@H](C)CO)C(=O)c2cc(C#Cc3cccnc3)cnc2O[C@H]1CN(C)S(C)(=O)=O	nt	nt	84*	nt	nt	nt	-2	i	-2
SMILES	FadD28 FP inh	Rv3671c protease	BioA inh-1	RecA splice inh	Mtb UGM inh	Y pestis TopoI	BioA inh-2	HepG2 cytotox	3T3 cytotox 5
Cc1noc(C)c1NC(=O)N(C)C[C@H]1Oc2ccc(NC(=O)CCN3CCOCC3)cc2C(=O)N([C@H](C)CO)C[C@H]1C	nt	nt	-3	nt	nt	nt	nt	nt	nt
CC(=O)N1[C@@H]2c3ccc(-c4cccnc4)c(=O)n3C[C@@H]2[C@@H](CO)[C@@H]1C(=O)NCc1ccccc1Cl	nt	nt	85*	nt	nt	nt	9	i	-9
CN1CCN(c2ncnc3c2[nH]c2ccc(F)cc23)CC1	0	4	70*	nt	-1	-10	-6	-9	-5
CCc1c(C(=O)NCCc2ccc(OC)c(OC)c2)[nH]c(C)c1C(C)=O	-2	-11	60*	nt	-6	1	-9	10	-6
COc1ccc(C2c3c(oc4ccc(Cl)cc4c3=O)C(=O)N2CCN2CCOCC2)cc1 (centres undefined)	-5	-3	72*	-1	-1	-12	-6	10	6
COc1ccc2ccc3cccc[n+]3c2c1	-3	nt	0	nt	nt	-19	nt	nt	nt
CO[C@@H]1CN(C)C(=O)c2ccc(NC(=O)C3CC3)cc2OC[C@H](C)N(CC2CCCC2)C[C@H]1C	nt	nt	-1	nt	nt	nt	nt	nt	nt
O=C(c1cccc(F)c1)N1CC[C@@H]2[C@@H](CO)Nc3ccc(-c4cccc(F)c4)cc3[C@@H]21	nt	nt	98*	nt	nt	nt	-11	i	-9
C[C@@H]1CN([C@@H](C)CO)C(=O)c2cc(NS(=O)(=O)c3cn(C)cn3)ccc2O[C@@H](C)CCCCO[C@H]1CN(C)C(=O)CCC(F)(F)F	nt	nt	-4	nt	nt	nt	nt	nt	nt
O=C(C[C@@H]1CC[C@@H](NC(=O)c2ccc(F)cc2)[C@H](CO)O1)NCCc1ccncc1	nt	nt	0	nt	nt	nt	nt	nt	nt
CC(Oc1cc2oc(=O)c3c(c2cc1Cl)CCC3)C(=O)NCc1cccnc1 (centres undefined)	0	-2	47*	0	-3	15	-8	-20	-5
CC(=O)OCC(=O)[C@@]1(OC(C)=O)[C@@H](C)C[C@H]2[C@@H]3C[C@H](F)C4=CC(=O)C=C[C@]4(C)[C@@]3(F)[C@@H](O)C[C@@]21C	0	4	51*	-9	-1	10	-5	16	6
CC(=O)N1CC[C@@H]2[C@@H](CO)N(C)c3ccc(-c4ccccc4)cc3[C@@H]21	nt	nt	42*	nt	nt	nt	18	i	10
COc1ccc(C#Cc2cnc3c(c2)C(=O)N([C@H](C)CO)C[C@H](C)[C@H](CN(C)S(=O)(=O)c2ccc(C#N)cc2)O3)cc1OC	nt	nt	-1	nt	nt	nt	nt	nt	nt
Cc1ccc(C2(C)CC(C)(C)N(C(=O)CSc3nnc(C)s3)c3ccccc32)cc1 (centres undefined)	-3	-5	0	20	-4	35	nt	nt	nt
CCN1CCN(c2cc(N3CCN(C(=O)c4ccco4)CC3)c3c4c(onc24)-c2ccccc2C3=O)CC1	1	1	-4	12	2	2	nt	nt	nt
